The record followed here is the supplement of paper PMC12645437, “Orthogonal IMiD-Degron Pairs Induce Selective Protein Degradation in Cells” (ACS Chemical Biology, 2025).

The assay deals with T1, CRBN, Q96SW2.
T1 chain: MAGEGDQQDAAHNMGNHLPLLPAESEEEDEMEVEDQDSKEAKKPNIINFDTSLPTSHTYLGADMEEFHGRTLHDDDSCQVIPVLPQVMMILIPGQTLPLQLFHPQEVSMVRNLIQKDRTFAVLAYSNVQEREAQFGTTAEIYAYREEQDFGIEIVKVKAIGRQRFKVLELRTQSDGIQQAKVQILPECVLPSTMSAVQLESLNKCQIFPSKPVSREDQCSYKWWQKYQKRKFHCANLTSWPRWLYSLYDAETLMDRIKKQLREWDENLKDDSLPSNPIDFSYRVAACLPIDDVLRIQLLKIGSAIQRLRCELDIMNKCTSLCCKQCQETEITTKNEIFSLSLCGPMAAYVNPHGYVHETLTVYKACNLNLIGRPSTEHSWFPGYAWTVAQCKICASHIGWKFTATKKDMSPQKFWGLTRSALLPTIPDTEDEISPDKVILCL
The assay can be described thus: log2 fold change of degron read counts, EGFP-low vs EGFP+ sorted cells (limma voom), compound-induced degradation; higher = more compound-induced degradation of the degron-EGFP fusion; degrons are variants of IKZF1/3 zinc finger 2; compound dose not given here. Conditions: Jurkat, 18 h.

[1] abbreviates: compound: compound 19 (5-tert-butyl-thalidomide).
[2] abbreviates: compound: compound 22 (5-morpholino-thalidomide).
Where [3] appears, read: compound: compound 33 (diphenyl IMiD analogue).

Whole data set: some 8,300 sequences, median “log2 fold change of degron read counts, EGFP-low vs EGFP+ sorted cells (limma voom), compound-induced degradation” near -1.1, cut for the highest 2% near 3.2. The entries come from a sample that favours the highest values as a whole.
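Further: pooled lentiviral library of zinc finger degron-EGFP fusions in mCherry-positive Jurkat cells, FACS-sorted after compound exposure, with degron abundance counted by next-generation sequencing.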

B1: 46F_47F_49E_50I_52G_53R_54C_55F_67L_, Q9UKT9 (peptide)
chain: FFCEICGRCFTQKGNLLRHIKL
As for B1, the “log2 fold change of degron read counts” value is 0.787 under setting [1], 0.568 under setting [2], 0.232 under setting [3] and -0.767 (compound: thalidomide).

B2: 46L_47A_49P_50I_52G_53F_54A_55C_67L_, Q9UKT9 (peptide)
chain: LACPICGFACTQKGNLLRHIKL
Take B2: the “log2 fold change of degron read counts” value is, setting by setting: under setting [1], 3.6; under setting [2], 2.95; under setting [3], 2.05; (compound: thalidomide) 2.43.

B3: 46L_47V_49P_50I_52G_53F_54A_55C_67L_, Q9UKT9 (peptide)
chain: LVCPICGFACTQKGNLLRHIKL
On to B3, for which the “log2 fold change of degron read counts” value under setting [1] was found to be 1.96, the “log2 fold change of degron read counts” value under setting [2] stood at 3.25, the “log2 fold change of degron read counts” value under setting [3] was found to be 2.26 and the “log2 fold change of degron read counts” value (compound: thalidomide) amounted to 3.56.

B4: 46L_47K_49P_50I_52G_53F_54A_55C_67L_, Q9UKT9 (peptide)
chain: LKCPICGFACTQKGNLLRHIKL
B4: the “log2 fold change of degron read counts” value under setting [1] was determined as 1.2, the “log2 fold change of degron read counts” value under setting [2] is -0.283, the “log2 fold change of degron read counts” value under setting [3] is -0.872 and the “log2 fold change of degron read counts” value (compound: thalidomide) was found to be 1.19.

B5: 46L_47S_49P_50I_52G_53F_54A_55C_67L_, Q9UKT9 (peptide)
chain: LSCPICGFACTQKGNLLRHIKL
Take B5: the “log2 fold change of degron read counts” value was found to be 2.81 under setting [1], 2.91 under setting [2], 2.59 under setting [3] and 2.54 (compound: thalidomide).

B6: 46L_47T_49P_50I_52G_53F_54A_55C_67L_, Q9UKT9 (peptide)
chain: LTCPICGFACTQKGNLLRHIKL
B6: the “log2 fold change of degron read counts” value runs as follows: under setting [1], 2.49; under setting [2], 3.12; under setting [3], 2.65; (compound: thalidomide) 3.02.

B7: 46L_47F_49P_50I_52G_53F_54A_55C_67L_, Q9UKT9 (peptide)
chain: LFCPICGFACTQKGNLLRHIKL
Regarding B7, the “log2 fold change of degron read counts” value reads like this: under setting [1], 3.05; under setting [2], 3.52; under setting [3], 2.44; (compound: thalidomide) 1.94.

B8: 46L_47Y_49P_50I_52G_53F_54A_55C_67L_, Q9UKT9 (peptide)
chain: LYCPICGFACTQKGNLLRHIKL
In the case of B8, the “log2 fold change of degron read counts” value runs as follows: under setting [1], 2.98; under setting [2], 3.33; under setting [3], 2.6; (compound: thalidomide) 1.77.

B9: 46L_47N_49P_50I_52G_53F_54A_55C_67L_, Q9UKT9 (peptide)
chain: LNCPICGFACTQKGNLLRHIKL
Consider B9, for which the “log2 fold change of degron read counts” value runs as follows: under setting [1], 2.3; under setting [2], 1.32; under setting [3], 1.06; (compound: thalidomide) 1.78.

B10: 46L_47D_49P_50I_52G_53F_54A_55C_67L_, Q9UKT9 (peptide)
chain: LDCPICGFACTQKGNLLRHIKL
Take B10: the “log2 fold change of degron read counts” value was 0.373 under setting [1], -0.371 under setting [2], 0.648 under setting [3] and 1.61 (compound: thalidomide).

B11: 46L_47E_49P_50I_52G_53F_54A_55C_67L_, Q9UKT9 (peptide)
chain: LECPICGFACTQKGNLLRHIKL
Regarding B11, the “log2 fold change of degron read counts” value under setting [1] stood at 1.75, the “log2 fold change of degron read counts” value under setting [2] was -0.131, the “log2 fold change of degron read counts” value under setting [3] was found to be 2.17 and the “log2 fold change of degron read counts” value (compound: thalidomide) came to 3.17.

B12: 46L_47C_49P_50I_52G_53F_54A_55C_67L_, Q9UKT9 (peptide)
chain: LCCPICGFACTQKGNLLRHIKL
B12: the “log2 fold change of degron read counts” value turned out to be 2.49 under setting [1], 2.68 under setting [2], 2.8 under setting [3] and 2.77 (compound: thalidomide).

B13: 46L_47R_49P_50I_52G_53F_54A_55C_67L_, Q9UKT9 (peptide)
chain: LRCPICGFACTQKGNLLRHIKL
On to B13, for which the “log2 fold change of degron read counts” value amounted to 2.16 under setting [1], 2.14 under setting [2], 2.39 under setting [3] and 2.57 (compound: thalidomide).

B14: 46F_47K_49N_50I_52G_53A_54T_55F_67L_, Q9UKT9 (peptide)
chain: FKCNICGATFTQKGNLLRHIKL
Take B14: the “log2 fold change of degron read counts” value by setting is: under setting [1], -2.19; under setting [2], -2.52; under setting [3], -3.31; (compound: thalidomide) -1.21.

B15: 46F_47A_49D_50I_52G_53A_54G_55F_67L_, Q9UKT9 (peptide)
chain: FACDICGAGFTQKGNLLRHIKL
For B15, the “log2 fold change of degron read counts” value runs as follows: under setting [1], 2.54; under setting [2], 0.463; under setting [3], -0.84; (compound: thalidomide) -1.45.

B16: 46F_47E_49P_50I_52G_53R_54F_55F_67L_, Q9UKT9 (peptide)
chain: FECPICGRFFTQKGNLLRHIKL
B16: the “log2 fold change of degron read counts” value under setting [1] is -1.85, the “log2 fold change of degron read counts” value under setting [2] is -1.84, the “log2 fold change of degron read counts” value under setting [3] is -0.566 and the “log2 fold change of degron read counts” value (compound: thalidomide) is 0.632.

B17: 46F_47F_49E_50I_52G_53H_54T_55F_67L_, Q9UKT9 (peptide)
chain: FFCEICGHTFTQKGNLLRHIKL
For B17, the “log2 fold change of degron read counts” value by setting is: under setting [1], -2.85; under setting [2], -2.26; under setting [3], -2.37; (compound: thalidomide) -2.09.

B18: 46F_47Y_49E_50Q_52G_53A_54L_55F_67L_, Q9UKT9 (peptide)
chain: FYCEQCGALFTQKGNLLRHIKL
With B18, the “log2 fold change of degron read counts” value runs as follows: under setting [1], -0.0809; under setting [2], 0.128; under setting [3], -0.131; (compound: thalidomide) -1.75.

B19: 46F_47Y_49P_50I_52G_53R_54A_55F_67L_, Q9UKT9 (peptide)
chain: FYCPICGRAFTQKGNLLRHIKL
As for B19, the “log2 fold change of degron read counts” value reads like this: under setting [1], -3.1; under setting [2], -2.69; under setting [3], -2.69; (compound: thalidomide) -3.4.

B20: 46F_47H_49P_50Q_52G_53A_54T_55F_67L_, Q9UKT9 (peptide)
chain: FHCPQCGATFTQKGNLLRHIKL
Turning to B20, the “log2 fold change of degron read counts” value by setting is: under setting [1], -1.34; under setting [2], -1.81; under setting [3], 0.0255; (compound: thalidomide) -1.77.

B21: 46F_47R_49D_50V_52G_53A_54E_55F_67L_, Q9UKT9 (peptide)
chain: FRCDVCGAEFTQKGNLLRHIKL
On to B21, for which the “log2 fold change of degron read counts” value runs as follows: under setting [1], -2.43; under setting [2], -1.82; under setting [3], 0.12; (compound: thalidomide) -1.26.

B22: 46F_47M_49D_50V_52G_53A_54T_55F_67L_, Q9UKT9 (peptide)
chain: FMCDVCGATFTQKGNLLRHIKL
Turning to B22, the “log2 fold change of degron read counts” value is, setting by setting: under setting [1], -2.12; under setting [2], -2.03; under setting [3], 0.562; (compound: thalidomide) -1.29.

B23: 46F_47I_49P_50I_52G_53A_54L_55F_67L_, Q9UKT9 (peptide)
chain: FICPICGALFTQKGNLLRHIKL
B23: the “log2 fold change of degron read counts” value reads like this: under setting [1], -1.19; under setting [2], 0.987; under setting [3], 1.39; (compound: thalidomide) 1.34.

B24: 46L_47W_49P_50I_52G_53F_54A_55C_67L_, Q9UKT9 (peptide)
chain: LWCPICGFACTQKGNLLRHIKL
B24: the “log2 fold change of degron read counts” value was 2.95 under setting [1], 3.32 under setting [2], 2.72 under setting [3] and 1.84 (compound: thalidomide).

B25: 46L_47G_49P_50I_52G_53F_54A_55C_67L_, Q9UKT9 (peptide)
chain: LGCPICGFACTQKGNLLRHIKL
With B25, the “log2 fold change of degron read counts” value by setting is: under setting [1], 3.1; under setting [2], 2.1; under setting [3], 1.7; (compound: thalidomide) 1.09.

B26: 46L_47Y_49P_50I_52G_53F_54G_55C_67L_, Q9UKT9 (peptide)
chain: LYCPICGFGCTQKGNLLRHIKL
With B26, the “log2 fold change of degron read counts” value runs as follows: under setting [1], 3.31; under setting [2], 2.96; under setting [3], 2.48; (compound: thalidomide) 1.46.

B27: 46L_47I_49P_50I_52G_53F_54A_55C_67L_, Q9UKT9 (peptide)
chain: LICPICGFACTQKGNLLRHIKL
As to B27, the “log2 fold change of degron read counts” value was 0.747 under setting [1], 2.69 under setting [2], 1.82 under setting [3] and 2.87 (compound: thalidomide).

B28: 46L_47M_49P_50I_52G_53F_54A_55C_67L_, Q9UKT9 (peptide)
chain: LMCPICGFACTQKGNLLRHIKL
Take B28: the “log2 fold change of degron read counts” value runs as follows: under setting [1], 1.55; under setting [2], 2.48; under setting [3], 2.86; (compound: thalidomide) 2.97.

B29: 46L_47R_49P_50I_52G_53F_54G_55C_67L_, Q9UKT9 (peptide)
chain: LRCPICGFGCTQKGNLLRHIKL
Turning to B29, the “log2 fold change of degron read counts” value under setting [1] worked out at 2.74, the “log2 fold change of degron read counts” value under setting [2] was 2.14, the “log2 fold change of degron read counts” value under setting [3] was 2.33 and the “log2 fold change of degron read counts” value (compound: thalidomide) worked out at 2.47.

B30: 46L_47F_49P_50I_52G_53F_54G_55C_67L_, Q9UKT9 (peptide)
chain: LFCPICGFGCTQKGNLLRHIKL
Regarding B30, the “log2 fold change of degron read counts” value under setting [1] was determined as 3.06, the “log2 fold change of degron read counts” value under setting [2] is 2.74, the “log2 fold change of degron read counts” value under setting [3] is 2.03 and the “log2 fold change of degron read counts” value (compound: thalidomide) came out at 1.48.

B31: 46L_47Q_49P_50I_52G_53F_54A_55C_67L_, Q9UKT9 (peptide)
chain: LQCPICGFACTQKGNLLRHIKL
Turning to B31, the “log2 fold change of degron read counts” value under setting [1] amounted to 2.66, the “log2 fold change of degron read counts” value under setting [2] turned out to be 2.96, the “log2 fold change of degron read counts” value under setting [3] worked out at 2.47 and the “log2 fold change of degron read counts” value (compound: thalidomide) turned out to be 3.55.

B32: 46L_47L_49P_50I_52G_53F_54A_55C_67L_, Q9UKT9 (peptide)
chain: LLCPICGFACTQKGNLLRHIKL
On to B32, for which the “log2 fold change of degron read counts” value reads like this: under setting [1], 0.701; under setting [2], 0.253; under setting [3], 1.48; (compound: thalidomide) 1.92.
